Shown are actives, neighbours in structure and some others; about 4% of the full set was active somewhere.
TWEAK-Fn14 inh: TWEAK-Fn14 signaling inhibition. inhibition, % at 10 µM. TWEAK-stimulated Fn14 reporter cells, luciferase luminescence, 8 h. AID 1159606. actives 2% (n = 360,000); in the data active = inhibition above about 50%
HIF-2a inh: HIF-2a inhibition. 786-0 RCC cells HIF-2a reporter, luciferase luminescence, overnight. inhibition, % at 18.8 µM. actives 0.72% (n = 360,000);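 active = inhibition of the luminescence signal of 40% or more relative to plate controls, in a single-dose primary screen at 18.75 µM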
Peg3 prom inh: reduces Peg3 promoter-driven luciferase expression in HeLa. HeLa PEG-Prom luciferase reporter, luminescence, overnight. inhibition, % at 20 µM. actives 1.7% (n = 360,000);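 active = inhibition of at least 50% at 20 µM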
TROY signal inh: blocks TROY-dependent signaling in reporter cells; actives 0.98% (n = 360,000); Q293 LMP1-TROYcd NF-kB luciferase reporter, 4 h; inhibition, % at 10 µM;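 active = compounds whose plate-normalised and pattern-corrected inhibition of the luciferase reporter signal at the single screening dose is 50% or more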
KKLEB tox: counter-screen for CF NF-kB inhibitors: cytotoxicity | KKLEB CF airway cells viability, ATPlite luminescence, overnight; stronger effect = lower value; cells stimulated with P. aeruginosa culture filtrate | activity change (cytotoxicity), % at 5 µM | actives 0.36% (n = 360,000) | AID 602141;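 active = corrected activity change at or below -50% at 5 µM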
CF NFkB block: blocks PAF-induced NF-kB reporter in cystic fibrosis cells | KKLEB NF-kB-GFP reporter, GFP fluorescence overnight | inhibition, % at 5 µM | actives 0.86% (n = 360,000);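 active = at least 50% inhibition at 5 µM, scaled per plate between neutral and stimulator controls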;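 note: PAF is a Pseudomonas aeruginosa culture filtrate used as stimulus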
Large screens that a line does not name were inactive.

C[C@H](O)[C@@H]1CN2CCc3c([nH]c4ccccc34)[C@@H]2C[C@@H]1N(C)C(=O)Nc1ccc(F)cc1	none
Cn1c(=O)n(CCc2ccccc2)c(=O)c2c1nc1n2CCCN1CCc1ccccc1	Peg3 prom inh 69
Cc1ccc2nc(N3CCN(C)CC3)c(C=O)c(=O)n2c1	none
CC12C=CC(=O)C=C1CCC1C3CCC(O)(C(=O)CO)C3(C)CC3OC312 (stereo not drawn)	none
CS(=O)(=O)c1nc(-c2ccccc2)cc(C(F)(F)F)n1	HIF-2a inh 94, Peg3 prom inh 104, TROY signal inh 53, KKLEB tox -73, CF NFkB block 95
CCOc1ncccc1C(=O)OCC(=O)c1ccc(C)c(C)c1	none
C=CCN(CC=C)C(=S)NC(=O)/C=C/c1ccccc1	none
CC(=O)Nc1nc2ccccc2n1CCOc1ccccc1	none
Cc1cc(N/N=C/c2ccc(O)c(C)c2O)nc(-c2ccccc2O)n1	TWEAK-Fn14 inh 66.0, Peg3 prom inh 68.9, KKLEB tox -102.5, CF NFkB block 103.8
CCCNC(=O)c1cc(C2CCCN(C(=O)C3CC3)C2)on1 (stereo not drawn)	none
CC(=O)Nc1ccc(C2=NNC(=Nc3cccc(S(=O)(=O)N(C)C)c3)SC2)cc1	TWEAK-Fn14 inh 62
CN1OC[C@@H]2CN(Cc3ccccc3)[C@H](c3cccc(-c4ccc(C#N)cc4)c3)C[C@@H]21	none
COC(CN(C)S(=O)(=O)c1cc2c3c(c1)CCN3C(=O)CC2)OC	none
COc1cc(C(=O)Nc2nc(-c3cccs3)cs2)cc(OC)c1OC	TWEAK-Fn14 inh 56.2
CCCc1cc(C(=O)N2CCN(c3ccc(C(F)(F)F)cn3)CC2)sc1C	none
NC(c1csc(Nc2nncc3ccccc23)n1)c1ccccc1Cl (stereo not drawn)	none
COc1ccc(C(=O)NN(C)c2nc(C(F)(F)F)nc3ccccc23)cc1	TWEAK-Fn14 inh 52, TROY signal inh 55, CF NFkB block 75
COc1ccccc1NC(=O)C1=C(C)NC(SCC(=O)c2ccccc2)=C(C#N)C1c1ccco1 (stereo not drawn)	TWEAK-Fn14 inh 55.9
N/C(=N\c1nc2ccccc2o1)NC(=O)/C=C/c1ccccc1	TWEAK-Fn14 inh 55
CC(C)(C)c1ccc(C(=O)NNc2ncccc2-n2cccc2)cc1	TROY signal inh 53.5
CC12C=CC(=O)C=C1CCC1C3CCC(O)(C(=O)CO)C3(C)CC(O)C12F (stereo not drawn)	CF NFkB block 69.8
N#C/C(=C\c1cccs1)C(=O)Nc1nccs1	TWEAK-Fn14 inh 53
Cc1ccnc(SCc2ccc(C(=O)O)cc2)n1	TWEAK-Fn14 inh 108
CCn1c(=O)c(CCC(=O)N2CCN(c3ccccn3)CC2)c(C)c2c(C)nn(-c3ccccc3)c21	none
CCCCCCCCCCOC(=O)Cn1c(COc2ccccc2C)[n+](C)c2ccccc21	TWEAK-Fn14 inh 91.7, Peg3 prom inh 106.7, TROY signal inh 52.4, CF NFkB block 59.9
N#CC(C#N)=C(Nc1ccccc1)c1ccccc1	none
CCOC(=O)c1sc2nc(NC(=O)C(C)(C)C)sc2c1C	TWEAK-Fn14 inh 65, TROY signal inh 68
CCN1C(=O)Nc2cccc3cccc1c23	none
CN1C=C/C(=C\c2cc[n+](C)c3ccccc23)c2ccccc21	CF NFkB block 56.1
Cc1ccc2c(c1)c(C1=c3ccccc3=NC1=O)c(O)n2C	HIF-2a inh 42.3, CF NFkB block 52.9
COC(CN(C)C(C(=O)NC1CCCCC1)c1ccccc1)OC (stereo not drawn)	TWEAK-Fn14 inh 80.8
CC(C)c1nc(=S)n(-c2ccccc2)[nH]1	TROY signal inh 67.7
Cn1nc(-c2ccccn2)nc2c(=O)n(C)c(=O)nc1-2	TWEAK-Fn14 inh 102.2, HIF-2a inh 71.4, Peg3 prom inh 104.6, TROY signal inh 57.0, KKLEB tox -99.2, CF NFkB block 99.5
Cc1ccnc(NC(=O)COc2ccc3c(c2)CCC3)c1	TWEAK-Fn14 inh 79.4
Cc1ccc(NC(=O)c2ccc(OCC3CCCO3)cc2)c(C)c1 (stereo not drawn)	none
Cc1cc(C(=O)CSc2nncs2)c(C)n1Cc1ccco1	none
CC(C)CNc1ncnc2c1ncn2[C@H]1CN(CCN2CCOCC2)C[C@@H](CO)O1	none
Cc1cc(C)c(C)c(OCCn2ccnc2)c1	TWEAK-Fn14 inh 111
CCN(CC(=O)Nc1cccc(F)c1)CC(=O)Nc1ccc2c(c1)OCCO2	none
CC1=NN(c2nc3ccccc3[nH]2)C(=O)/C1=C/N(C)C	none
CC(=O)OCC(=O)C1=CCC2C3CCC4=CC(=O)C=CC4(C)C3(F)C(OC(C)=O)CC12C (stereo not drawn)	none
COc1ccc(CC(N)c2csc(Nc3nncc4ccccc34)n2)cc1 (stereo not drawn)	Peg3 prom inh 121
O=C(c1cnn(-c2ccccc2)c1)c1cc(Br)ccc1O	none
CC(C)N1C(=O)/C(=C\c2nc3ccccc3c(=O)[nH]2)c2ccccc21	TWEAK-Fn14 inh 67.9, Peg3 prom inh 61.2
Cc1ccc(S(=O)(=O)N2C(=O)CCC2C(=O)N2CCCCC2)cc1 (stereo not drawn)	none
CCc1ccc(S(=O)(=O)/N=C2\C=C(Nc3ccc(C(=O)O)cc3)C(=O)c3ccccc32)cc1	TWEAK-Fn14 inh 96, CF NFkB block 90
O=C(O)CC/C(=C\c1ccc(N2CCOCC2)c([N+](=O)[O-])c1)c1nc2ccccc2s1	none
CN(C)CCNC(=O)c1cccc(-c2cnc3c(NC=O)cc(-c4ccccc4F)cn23)c1	Peg3 prom inh 95.5
O=C(/C=C/c1cn(-c2ccccc2)nc1-c1cccnc1)N1CCCC1	none
CC(C)[C@H](NS(=O)(=O)c1ccccc1)C(=O)OCc1cc([N+](=O)[O-])cc2c1OCOC2	none
CN(C1CCCCC1)S(=O)(=O)c1ccc(SCC(=O)C(C)(C)C)nc1	none
COc1ccc(NC(=O)CSc2ccc3nnc(-c4ccccn4)n3n2)cc1OC	none
O=C(Nc1ccc(NC(=O)c2ccc3c(c2)OCCO3)cc1)c1ccccc1	Peg3 prom inh 100
C=CCn1c(C)cc(C(=O)CSc2nc3ccccc3[nH]2)c1C	TWEAK-Fn14 inh 80
CCN(Cc1cccs1)C(=O)CN1CCN(S(=O)(=O)c2ccc3c(c2)OCCCO3)CC1	none
CC(C)C1CC(CCNCc2ccc3c(c2)OCO3)(c2ccccc2)CCO1 (stereo not drawn)	none
C/C(=N\Nc1ncc(Cl)cc1Cl)c1ccccn1	TWEAK-Fn14 inh 92, Peg3 prom inh 71, KKLEB tox -59
CCOc1ccc(N(CC(=O)Nc2c(C)cccc2C)S(=O)(=O)c2c(C)[nH]c(=O)[nH]c2=O)cc1	TWEAK-Fn14 inh 80.0
CC(NC(=O)c1c(F)cccc1Cl)c1ccc(-n2ccnc2)cc1 (stereo not drawn)	none
COC(=O)c1cc(NC(=O)CN(c2cccc(OC)c2)S(=O)(=O)c2ccccc2)ccc1Cl	TWEAK-Fn14 inh 51
